Source: PubChem
A selection: hits, their analogues and other compounds. The true share with any hit is near 0.95%.
Sa RN4220 lethal: kills Staphylococcus aureus RN4220. S. aureus RN4220 growth, OD600, 16 h. inhibition, % (concentration not given with the values). actives 0.33% (n = 330,000); in the data active means inhibition above about 85%;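 further: plate controls were untreated cells for no effect and reference antibiotic for full effect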
PrPC surface inh: inhibitors of human cell surface prion protein PrPC | P04156 | TR-FRET read-out | inhibition, % at 13.8 µM | actives 0.43% (n = 370,000) | AID 720596; in the data active means inhibition above about 24%; further: 0% = median of the test wells and 100% = reference compound wells
Sa ugtP lethal: kills S. aureus RN4220 lacking UgtP; S. aureus RN4220 ugtP deletion, OD600 growth, 16 h; growth inhibition, % (concentration not given with the values); actives 0.54% (n = 330,000); in the data active means growth inhibition above about 68%;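 further: plate controls were untreated wells for no effect and antibiotic for full effect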
BJeLR lethal: BJeLR cell viability loss | BJeLR (HRASV12) viability, CellTiter-Glo ATP luminescence, 48 h | inhibition, % (test concentration not listed) | actives 0.17% (n = 300,000) | AID 1554; in the data active means inhibition above about 50%
Starred values were filed as active, the others as inactive; nt = not tested or not shown.

SMILES	Sa RN4220 lethal	PrPC surface inh	Sa ugtP lethal	BJeLR lethal
CCOC(=O)N1CCC(NC(=O)c2ccc(CS(=O)(=O)c3c(Cl)cccc3Cl)o2)CC1	3	9	-10	-6
CCN1CCN(c2cc(SC(C)C)nc(-c3ccc(OC)cc3)n2)CC1	-3	-4	93*	-3
O=[N+]([O-])c1cc2c(cc1C=NNS(=O)(=O)c1ccccc1)OCO2	7	nt	3	nt
CCN(CC)c1ccc(/C=C/c2ccc3ccc(OC)cc3[n+]2CC)cc1	100*	9	99*	43
CCC[C@@H](CN1CCC[C@H]1CN1C(N)=NC[C@H]1C(C)C)N1C[C@@H]([C@H](C)CC)N(CCCC2CCCC2)C1=N	-4	-4	-7	nt
COC1C=CO[C@@]2(C)Oc3c(C)c(O)c4c(O)c(c(C=NN5CCN(C)CC5)c(O)c4c3C2=O)NC(=O)C(C)=CC=CC(C)C(O)C(C)C(O)C(C)C(OC(C)=O)C1C (some centres not stated)	98*	nt	97*	nt
O=C(NN=Cc1ccc(Cl)c([N+](=O)[O-])c1)c1cc(-c2ccccc2)nc2ccccc12	-4	nt	-3	nt
CC(C)CC(=O)NC(=S)Nc1ccc(N2CCN(C(=O)c3cccs3)CC2)cc1	9	8	96*	-5
Cc1ccc(C(c2c(NC(=O)c3ccco3)sc(C)c2C)N2CCOCC2)cc1 (configuration not stated)	nt	5	nt	nt
Clc1ccc(-c2nc3ccccc3nc2-c2ccccc2)cc1	-5	4	89*	-9
CC(=NNC(=O)Cc1ccccc1)c1ccc(C)s1	-2	nt	4	nt
S=c1[nH]ncn1N=Cc1ccc(N2CCOCC2)cc1	1	nt	1	nt
NC(=O)c1ccc2c(=O)n3c(-c4cccs4)csc3nc2c1	7	3	88*	3
COc1cc(CCc2ccccc2)c(C(=O)O)c(O)c1CC=C(C)C	nt	1	nt	nt
O=c1[nH]c(=O)n(-c2cccc3ccccc23)c(O)c1C=NN1CCCCC1c1cccnc1 (configuration not stated)	2	nt	-4	nt
CCCCCCn1c2c(c(=N)c3c1CCC3)CCC2	3	20	2	0
COc1ccc(-c2nc3ccccn3c2NC2CCCCC2)cc1SC1CCCCC1	84	5	100*	3
COC(=O)CN1C(=O)C2C(c3ccc(C)o3)N3C(=O)CN(CC4CC4)C(=O)[C@@]3(C)C2C1=O (some centres not stated)	3	nt	-11	nt
Cc1[nH]c2ccccc2c1C=Nn1cnnc1	-1	nt	13	nt
C[n+]1ccccc1/C=C1\Sc2ccccc2N1CCO	0	-15	3	-2
Cc1cccc(C=CC(=O)c2ccc([N+](=O)[O-])o2)c1	101*	nt	100*	nt
COc1ccc(NC(=O)/C(Cl)=C(/Cl)S(=O)Cc2ccc(Cl)cc2)cn1 (configuration not stated)	1	29*	10	nt
O=C(OCC(=O)c1c[nH]c2ccccc12)c1ccc([N+](=O)[O-])s1	85	-24	101*	-5
CCOc1ccc(CC(=O)NN=C(C)c2cccnc2)cc1OCC	0	nt	-4	nt
O=S(=O)(c1cccc(F)c1)N1CCN(c2ncnc3scc(-c4ccc(F)cc4)c23)CC1	97*	-3	99*	-4
SMILES	Sa RN4220 lethal	PrPC surface inh	Sa ugtP lethal	BJeLR lethal
CCCCCCCCOC(=O)C[N+](C)(C)C/C=C(/C)Cl	2	6	6	11
CC1CCC(C(C)C)C(OC(=O)COC(=O)c2ccccc2N)C1 (configuration not stated)	-1	-3	94*	-10
COc1cccc(C(=O)NNC2=C(C(=O)C(F)(F)F)CCC2)c1	-6	2	93*	-3
CCCCCCCCCCSc1n[nH]c(N)n1	16	8	84*	-4
CCOc1ccc(-c2c(C)n(-c3ccc(OCC)cc3)c3[n+]2CCCCC3)cc1	6	28*	-7	70*
COc1cccc(C(=O)Nc2ccccc2N2CCCC2)c1	5	-6	-7	4
CNC[C@@H](Cc1ccccc1)NC[C@@H](CC1CCCCC1)NCCCc1ccccc1	nt	9	nt	92*
CC1=Nc2cc(C(=O)NCC3CCCO3)ccc2Sc2ccc(C)cc21 (configuration not stated)	2	10	-1	27
COc1ccc(C)cc1N(CC(=O)NN=Cc1ccc2c(c1)OCO2)S(C)(=O)=O	8	nt	1	nt
CCOc1ccc(-n2c(SCc3ccc([N+](=O)[O-])cc3)nnc2-c2ccccc2)cc1	59	-3	86*	3
Cc1ccc(S(=O)(=O)N2CCN(c3ncnc4scc(-c5ccccc5)c34)CC2)cc1	91*	-5	58	nt
O=C(/C=C/c1ccco1)NC(=S)Nc1cc(C(F)(F)F)ccc1N1CCOCC1	nt	4	nt	-6
CCCCC(C)=NNC(=O)CNS(=O)(=O)c1ccc([N+](=O)[O-])cc1	-5	nt	-13	nt
CCC(C(=O)NC1CCN(C)CC1)c1ccccc1 (configuration not stated)	3	-6	4	2
Oc1cccc2ccc(/C=C/c3ccccc3Cl)nc12	83	-13	91*	45
C[C@H]1O[C@@H](OC2CC[C@]3(C=O)[C@H]4CC[C@]5(C)[C@@H](C6=CC(=O)OC6)CC[C@]5(O)[C@@H]4CC[C@]3(O)C2)CC2OC(C)(C)OC21 (some centres not stated)	nt	-4	nt	69*
CC(/C=C1\SC(=S)N(CCC(=O)Nc2cccc(C(=O)O)c2)C1=O)=C\c1ccccc1	78	3	86*	2
CCCCCCCCCC(=O)NNC(=O)c1c(O)c2ccccc2n(CC)c1=O	97*	-1	101*	-1
Cc1cccc(N(C(=O)CNC(=O)c2ccco2)C(C(=O)NC2CCCCC2)c2cccnc2)c1 (configuration not stated)	4	-7	12	-7
CC(=O)n1cc(C=NNC(=O)c2ccccc2O)c2ccccc21	-2	nt	15	nt
c1ccc(Cn2ncc3ccccc32)cc1	2	0	15	-10
COc1ccc(C#Cc2c(-c3ccccc3)n(C)c3ccccc23)cc1	3	10	-7	nt
Cc1cccc(N(C)S(=O)(=O)c2ccc(-c3cnc(C4CC4)o3)cc2)c1	11	9	-10	65*
O=C(Nc1ccc([N+](=O)[O-])cc1)Nc1ccc(OC(F)F)c(Cl)c1	99*	2	100*	nt
Cc1cc(-n2c(SCC(=O)NCCC3=CCCCC3)nc3n[nH]c(C)c3c2=N)ccc1Cl	1	7	-7	59*
CCOc1cc(C=NNC(=O)C(OC)c2ccccc2)ccc1O (configuration not stated)	0	nt	-2	nt
CCCCN1C(=N)N([C@@H](C)CN2CCC[C@H]2CN2C(N)=NC[C@H]2C(C)C)C[C@H]1[C@H](C)CC	-1	5	1	nt
